Experimental findings from PubChem BioAssay (Tox21) are described below.

SMILES strings stand for the structures. “And” between values parts separate entries of the source, which are not always exact repeats. Equal entries are not always repeated. Inconclusive results are not listed. Where a structure was tested more than once in an assay, its records may differ in their call. The source made the active and inactive calls. Unless noted, calls follow the shape of the dose curve; as a rule, active = well fitted curve in the direction sought with a large enough effect in the repeat runs; inconclusive = weak or mixed curves; inactive = no such curve, though single readings can be large; an effect the other way counts as inactive or inconclusive.

Assay [1] deals with Estrogen receptor beta (Homo sapiens) (UniProt Q92731). As to the kind of experiment: qHTS assay to identify small molecule agonists of the estrogen receptor beta (ER-beta) signaling pathway (AID 1259377; active = well fitted activation curve with a large enough effect in the signal ratio in the repeat runs, not every such curve was filed as active; the % refers to the signal ratio). In a few lines: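 Reporter cells (HEK293T, ER-beta-UAS-bla) receive compounds or DMSO after a 6 hr pre-incubation. They then incubate 16 hr at 37C/5% CO2, and fluorescence from LiveBLAzer B/G substrate is measured after 2 hours at room temperature.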
Background: In qHTS, concentration-response curves come from the screen itself.

Assay [2] shares this target. Briefly: qHTS assay to identify small molecule antagonists of the estrogen receptor beta (ER-beta) signaling pathway (AID 1259378; active = well fitted inhibition curve with a large enough effect in the signal ratio in the repeat runs, not every such curve was filed as active; the % refers to the signal ratio). In a few lines:
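ER-beta-UAS-bla HEK293T cells in 2% charcoal-stripped FBS medium treated with compound plus 1nM final 17-beta-estradiol for 16 hr at 37C. Beta-lactamase reporter read by FRET substrate fluorescence after 2 hours at room temperature.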

Assay [3] is described as follows: qHTS assay to identify small molecule agonists of the androgen receptor (AR) signaling pathway in the presence of an antagonist - cell viability counter screen (AID 1259379).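 Also: MDA-kb2 human breast cancer cells carrying an MMTV luciferase reporter; series mostly up to about 92 µM; nearly all actives have a fitted effect of over 25% in size.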 An outline of the steps:
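Counter screen for cell viability run in parallel with the AR agonist-mode luciferase assay. MDA-kb2 cells were co-treated with nilutamide (3.0uM final) and compounds, then incubated 16 hr at 37C, and CellTiter-Fluor fluorescence was measured.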

A short description of assay [4]: qHTS assay to identify small molecule agonists of the estrogen receptor beta (ER-beta) signaling pathway - cell viability counter screen (AID 1259380). Also: nearly all actives have a fitted effect of over 30% in size. Also: potency is read from the fitted curve at half-maximal effect. An outline of the steps: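 In this qHTS counter screen, HEK293T cells carrying an ER-beta/UAS beta-lactamase reporter, grown in 2% charcoal-stripped FBS, received compound for 16 hr; ATP-based CellTiter-Glo luminescence was then read after 30 min at room temperature.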

Assay [5] can be described thus: qHTS assay to identify small molecule antagonists of the estrogen receptor beta (ER-beta) signaling pathway - cell viability counter screen (AID 1259382). Also: series mostly up to about 92 µM; nearly all actives have a fitted effect of over 55% in size. An outline of the steps:
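HEK293T ER-beta-UAS-bla, 2% charcoal-stripped FBS; compounds + 1nM E2 16 hr 37C; CellTiter-Glo luminescence, 30 min RT.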

Assay [6] has as its target Estrogen receptor (Homo sapiens) (UniProt P03372). Briefly: qHTS assay to identify small molecule agonists of the estrogen receptor alpha (ER-alpha) signaling pathway in the presence of an antagonist (AID 1259383; calls by dose curve; also: top concentration of the series differs between compounds; nearly all actives have a fitted effect of over 15% in size). An outline of the steps: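 ER-alpha agonism measured under antagonist challenge: 10.0nM ICI-182,780 (final) plus compound, 15 concentrations, 22hr, VM7Luc4E2 ERE-luciferase cells. Read by luminescence.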

The nature of assay [7]: qHTS assay to identify small molecule agonists or antagonists of the thyroid stimulating hormone receptor (TSHR) signaling pathway - wild type cell line counter screen (AID 1259384; calls by dose curve). In a few lines: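 Wild-type Hek293 cells, 800/well, 18 h at 37C, then compound with Ro20-1724 for 30 min RT. cAMP by HTRF (cAMP-d2/anti-cAMP cryptate), 1 h RT, fluorescence read. 15 concentrations, triplicates.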

Assay [8] in a line: qHTS assay to identify small molecule agonists of the estrogen receptor alpha (ER-alpha) signaling pathway in the presence of an antagonist - cell viability counter screen (AID 1259386).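 Also: series mostly up to about 92 µM; cells exposed to compounds for 22 h at 37 °C before the viability read; nearly all actives have a fitted effect of over 30% in size.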 An outline of the steps: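 Steps: 5-day stripped-FBS culture; seed and incubate 24hr; add ICI-182,780 (10.0nM final); pin 15-point compound titration; incubate 22hr at 37C; add CellTiter-Fluor at 21hr; read fluorescence.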

Assay [9] deals with Progesterone receptor (Homo sapiens) (UniProt P06401). As to the kind of experiment: qHTS assay to identify small molecule agonists of the progesterone receptor (PR) signaling pathway (AID 1346784; calls by dose curve; also: nearly all actives have a fitted effect of over 30% in size). An outline of the steps:
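Reporter assay, GripTite PR-UAS-bla HEK 293T cells: 16 hr exposure to DMSO-dissolved compounds at 37C, 5% CO2, in steroid-depleted (2% charcoal-stripped FBS) medium; beta-lactamase measured by FRET fluorescence.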

Assay [10] shares this target. Briefly: qHTS assay to identify small molecule antagonists of the progesterone receptor (PR) signaling pathway (AID 1346795; active = well fitted inhibition curve with a large enough effect in the signal ratio in the repeat runs, not every such curve was filed as active; the % refers to the signal ratio). An outline of the steps: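 Stimulus R5020 at 1 nM final; cells HEK293T PR-UAS-bla; medium with 2% charcoal-stripped FBS; compound exposure 16 hr at 37C, 5% CO2; detection by FRET beta-lactamase substrate, 2 hr, room temperature.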
Assay [11] in a line: qHTS assay to identify small molecule antagonists of the progesterone receptor (PR) signaling pathway - cell viability counter screen (AID 1346798). Also: series mostly up to about 92 µM; nearly all actives have a fitted effect of over 50% in size. In a few lines: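 In the same plates used for the beta-lactamase readout, cell viability of compound- and R5020-treated PR-UAS-bla HEK293T cells (16 hr, 37C) was assessed by CellTiter-Glo luminescence.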
Assay [12] in a line: qHTS assay to identify small molecule agonists of the progesterone receptor (PR) signaling pathway - cell viability counter screen (AID 1346799; calls by dose curve; also: nearly all actives have a fitted effect of over 45% in size; also: potency is read from the fitted curve at half-maximal effect). In a few lines:
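Multiplexed viability read: CellTiter-Glo luminescence, 30 min RT, following LiveBLAzer FRET measurement on PR-UAS-bla HEK293T cells exposed to compounds 16 hr.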

A short description of assay [13]: qHTS assay to identify small molecule antagonists of the TGF-beta/Smad signaling pathway - cell viability counter screen (AID 1346824). Also: nearly all actives have a fitted effect of over 50% in size. An outline of the steps:
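SBE-bla HEK 293T cells, incubated overnight, then compound plus 0.25 ng/mL TGF-beta1 (stock added) for 5 hr at 37 C. Viability was read in the same wells by CellTiter-Glo luminescence after 30 min at room temperature.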

A short description of assay [14]: qHTS assay to identify small molecule agonists of the TGF-beta/Smad signaling pathway - cell viability counter screen (AID 1346829). Also: top concentration of the series differs between compounds; nearly all actives have a fitted effect of over 45% in size. An outline of the steps:
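SBE-bla HEK 293T cells plated overnight, compound exposure 5 hr at 37 C. Viability read in the same wells by CellTiter-Glo luminescence after 30 min at room temperature, following the beta-lactamase read.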

Assay [15] in a line: qHTS assay to identify small molecule agonists of the TGF-beta/Smad signaling pathway (AID 1346859; active = well fitted activation curve with a large enough effect in the signal ratio in the repeat runs, not every such curve was filed as active; the % refers to the signal ratio; also: series mostly up to about 77 µM). In a few lines:
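Screening used HEK 293T SBE-bla cells at 4,000/well. Test agents: 5 hr, 37 C. Detection: FRET substrate, 2 hr RT, then excitation 405 nm with emissions at 460 and 530 nm.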

The target in assay [16] is Thyrotropin-releasing hormone receptor (Homo sapiens) (UniProt P34981). Briefly: qHTS assay to identify small molecule antagonists of the thyrotropin-releasing hormone receptor (TRHR) signaling pathway (AID 1346877; active = well fitted inhibition curve with a large enough effect in the repeat runs, not every such curve was filed as active; also: series mostly up to about 51 µM). An outline of the steps:
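Human TRHR in HEK293 cells; inhibition of the intracellular calcium rise triggered by 1 nM TRH was followed by fluorescence over 3 min. Compounds were run at 15 concentrations, three replicates each.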

For assay [17] the target is unchanged. Briefly: qHTS assay to identify small molecule agonists of the thyrotropin-releasing hormone receptor (TRHR) signaling pathway (AID 1346891; calls by dose curve; also: series mostly up to about 58 µM). In a few lines: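 Readout was intracellular calcium fluorescence in TRHR-Hek293 cells. Cells were incubated 18 h, dye-loaded 2 h at 37 °C, and treated with compound in agonist mode.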
In assay [18] the target is Androgen receptor (Homo sapiens) (UniProt P10275). Briefly: qHTS assay to identify small molecule agonists of the androgen receptor (AR) signaling pathway in the presence of an antagonist (AID 1259381; calls by dose curve; also: nearly all actives have a fitted effect of over 15% in size). In a few lines:
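AR antagonist background: nilutamide 3.0uM final. Cell line: MDA-kb2, MMTV-driven luciferase, responsive to both AR and GR. Exposure 16hr, 37C, no CO2; ONE-Glo luminescence.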

Assay [19] addresses Thyrotropin receptor (Homo sapiens) (UniProt P16473). As to the kind of experiment: qHTS assay to identify small molecule antagonists of the thyroid stimulating hormone receptor (TSHR) signaling pathway (AID 1259385; calls by dose curve; also: nearly all actives have a fitted effect of over 20% in size). In a few lines:
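TSHR-HEK293 cells (800/well) plated 18 h, then compounds with Ro20-1724 and TSH at 1.5 ng/mL final, 30 min at room temperature. cAMP quantified by HTRF (cAMP-d2/anti-cAMP-cryptate, 1 h); 15 concentrations in triplicate.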

Assay [20] is described as follows: Human pregnane X receptor (PXR) small molecule agonists, qHTS cell viability counter screen (AID 1346977). Also: nearly all actives have a fitted effect of over 50% in size. Also: potency is read from the fitted curve at half-maximal effect. In a few lines: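 In each well, the PXR reporter HepG2 line was checked for viability: CellTiter-Fluor reagent added 23hr post-dosing, fluorescence read after 1hr incubation at 37C.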

Sequence of Thyrotropin-releasing hormone receptor (Homo sapiens) (P34981 whole entry, looked up): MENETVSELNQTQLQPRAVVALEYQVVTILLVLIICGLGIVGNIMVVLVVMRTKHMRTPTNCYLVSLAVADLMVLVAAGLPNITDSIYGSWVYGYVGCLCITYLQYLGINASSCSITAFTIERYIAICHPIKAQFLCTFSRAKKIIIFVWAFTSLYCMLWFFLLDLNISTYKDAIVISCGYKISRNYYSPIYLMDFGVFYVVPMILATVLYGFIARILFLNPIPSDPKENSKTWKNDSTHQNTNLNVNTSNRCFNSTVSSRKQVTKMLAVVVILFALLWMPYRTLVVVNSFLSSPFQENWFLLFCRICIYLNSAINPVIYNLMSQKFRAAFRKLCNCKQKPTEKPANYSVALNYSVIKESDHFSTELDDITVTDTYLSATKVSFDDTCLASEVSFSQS
Sequence of Estrogen receptor (Homo sapiens) (P03372 whole entry, looked up): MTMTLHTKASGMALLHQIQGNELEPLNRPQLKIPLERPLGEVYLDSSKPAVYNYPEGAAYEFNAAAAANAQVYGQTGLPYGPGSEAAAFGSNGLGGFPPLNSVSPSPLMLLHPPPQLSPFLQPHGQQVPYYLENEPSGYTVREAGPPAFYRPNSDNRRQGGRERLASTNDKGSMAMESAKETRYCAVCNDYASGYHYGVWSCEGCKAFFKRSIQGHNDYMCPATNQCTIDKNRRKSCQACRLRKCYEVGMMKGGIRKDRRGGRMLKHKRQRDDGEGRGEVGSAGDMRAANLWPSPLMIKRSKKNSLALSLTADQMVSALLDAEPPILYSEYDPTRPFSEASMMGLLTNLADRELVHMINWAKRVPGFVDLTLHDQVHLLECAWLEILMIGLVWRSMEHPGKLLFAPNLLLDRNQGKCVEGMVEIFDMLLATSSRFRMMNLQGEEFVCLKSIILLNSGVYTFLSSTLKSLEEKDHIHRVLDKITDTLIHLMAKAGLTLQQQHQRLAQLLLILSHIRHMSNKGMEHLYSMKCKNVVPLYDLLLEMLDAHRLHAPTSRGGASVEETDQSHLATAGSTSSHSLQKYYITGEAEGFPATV
Sequence of Progesterone receptor (Homo sapiens) (P06401 whole entry, looked up): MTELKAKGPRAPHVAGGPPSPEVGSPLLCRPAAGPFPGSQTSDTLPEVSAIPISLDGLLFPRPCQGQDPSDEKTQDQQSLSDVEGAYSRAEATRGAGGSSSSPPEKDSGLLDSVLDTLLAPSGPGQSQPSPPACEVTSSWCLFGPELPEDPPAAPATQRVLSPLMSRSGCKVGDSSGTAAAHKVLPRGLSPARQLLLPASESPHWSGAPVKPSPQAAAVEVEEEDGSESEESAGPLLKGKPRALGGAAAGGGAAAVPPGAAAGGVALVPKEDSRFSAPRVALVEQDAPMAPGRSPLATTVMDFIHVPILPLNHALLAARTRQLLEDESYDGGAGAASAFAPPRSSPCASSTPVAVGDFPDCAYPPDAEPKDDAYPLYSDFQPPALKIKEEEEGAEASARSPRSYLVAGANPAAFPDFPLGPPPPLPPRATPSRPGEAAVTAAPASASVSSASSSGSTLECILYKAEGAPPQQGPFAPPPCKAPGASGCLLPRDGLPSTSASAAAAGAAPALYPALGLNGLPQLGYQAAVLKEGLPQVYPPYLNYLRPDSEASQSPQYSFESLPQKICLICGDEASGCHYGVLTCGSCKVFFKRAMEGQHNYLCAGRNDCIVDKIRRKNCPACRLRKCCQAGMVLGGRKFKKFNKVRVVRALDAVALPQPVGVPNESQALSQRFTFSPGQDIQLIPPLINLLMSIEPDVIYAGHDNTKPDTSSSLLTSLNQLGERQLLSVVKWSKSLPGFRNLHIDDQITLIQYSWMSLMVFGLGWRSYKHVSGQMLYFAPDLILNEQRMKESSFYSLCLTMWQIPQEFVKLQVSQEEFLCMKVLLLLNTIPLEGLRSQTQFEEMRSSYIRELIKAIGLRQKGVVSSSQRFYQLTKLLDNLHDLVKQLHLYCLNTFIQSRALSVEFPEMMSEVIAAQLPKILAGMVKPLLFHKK
Sequence of Androgen receptor (Homo sapiens) (P10275 whole entry, looked up): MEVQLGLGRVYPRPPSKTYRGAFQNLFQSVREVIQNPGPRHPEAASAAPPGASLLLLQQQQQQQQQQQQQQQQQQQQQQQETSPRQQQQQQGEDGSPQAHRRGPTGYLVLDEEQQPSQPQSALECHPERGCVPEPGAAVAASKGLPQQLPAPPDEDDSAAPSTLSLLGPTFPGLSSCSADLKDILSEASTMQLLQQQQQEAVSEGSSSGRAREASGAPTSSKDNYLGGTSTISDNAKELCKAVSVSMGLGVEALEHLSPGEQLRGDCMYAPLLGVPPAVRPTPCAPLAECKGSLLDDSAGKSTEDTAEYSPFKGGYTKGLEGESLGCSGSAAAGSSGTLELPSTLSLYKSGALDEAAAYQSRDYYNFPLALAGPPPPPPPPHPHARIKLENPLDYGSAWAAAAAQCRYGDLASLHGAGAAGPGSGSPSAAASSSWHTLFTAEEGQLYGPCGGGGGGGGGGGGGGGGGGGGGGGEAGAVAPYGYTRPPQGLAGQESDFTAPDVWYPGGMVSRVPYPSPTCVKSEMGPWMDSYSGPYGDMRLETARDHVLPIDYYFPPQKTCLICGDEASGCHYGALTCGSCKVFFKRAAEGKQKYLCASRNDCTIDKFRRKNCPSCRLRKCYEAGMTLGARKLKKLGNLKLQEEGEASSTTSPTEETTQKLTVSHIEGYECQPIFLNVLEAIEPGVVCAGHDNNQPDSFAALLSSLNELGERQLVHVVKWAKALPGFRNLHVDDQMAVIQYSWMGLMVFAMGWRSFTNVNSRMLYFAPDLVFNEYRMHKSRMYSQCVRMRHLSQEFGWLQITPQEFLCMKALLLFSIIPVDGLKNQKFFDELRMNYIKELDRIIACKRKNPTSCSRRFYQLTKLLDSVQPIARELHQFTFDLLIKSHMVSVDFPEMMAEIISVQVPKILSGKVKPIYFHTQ
Sequence of Estrogen receptor beta (Homo sapiens) (Q92731 whole entry, looked up): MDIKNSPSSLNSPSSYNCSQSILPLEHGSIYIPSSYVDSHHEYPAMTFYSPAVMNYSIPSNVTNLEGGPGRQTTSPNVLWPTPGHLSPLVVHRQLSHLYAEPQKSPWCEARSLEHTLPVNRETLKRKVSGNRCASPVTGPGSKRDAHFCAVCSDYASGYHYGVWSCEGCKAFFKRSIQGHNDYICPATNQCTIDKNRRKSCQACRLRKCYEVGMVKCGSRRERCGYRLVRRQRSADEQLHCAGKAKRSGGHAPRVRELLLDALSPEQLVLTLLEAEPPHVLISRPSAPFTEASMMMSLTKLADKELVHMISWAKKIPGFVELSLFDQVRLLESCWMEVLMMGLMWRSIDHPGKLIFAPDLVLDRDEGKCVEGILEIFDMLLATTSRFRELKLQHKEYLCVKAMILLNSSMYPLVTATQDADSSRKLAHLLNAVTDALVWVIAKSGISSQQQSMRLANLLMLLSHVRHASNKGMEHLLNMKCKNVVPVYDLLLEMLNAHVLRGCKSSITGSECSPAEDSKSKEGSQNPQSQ
Sequence of Thyrotropin receptor (Homo sapiens) (P16473 whole entry, looked up): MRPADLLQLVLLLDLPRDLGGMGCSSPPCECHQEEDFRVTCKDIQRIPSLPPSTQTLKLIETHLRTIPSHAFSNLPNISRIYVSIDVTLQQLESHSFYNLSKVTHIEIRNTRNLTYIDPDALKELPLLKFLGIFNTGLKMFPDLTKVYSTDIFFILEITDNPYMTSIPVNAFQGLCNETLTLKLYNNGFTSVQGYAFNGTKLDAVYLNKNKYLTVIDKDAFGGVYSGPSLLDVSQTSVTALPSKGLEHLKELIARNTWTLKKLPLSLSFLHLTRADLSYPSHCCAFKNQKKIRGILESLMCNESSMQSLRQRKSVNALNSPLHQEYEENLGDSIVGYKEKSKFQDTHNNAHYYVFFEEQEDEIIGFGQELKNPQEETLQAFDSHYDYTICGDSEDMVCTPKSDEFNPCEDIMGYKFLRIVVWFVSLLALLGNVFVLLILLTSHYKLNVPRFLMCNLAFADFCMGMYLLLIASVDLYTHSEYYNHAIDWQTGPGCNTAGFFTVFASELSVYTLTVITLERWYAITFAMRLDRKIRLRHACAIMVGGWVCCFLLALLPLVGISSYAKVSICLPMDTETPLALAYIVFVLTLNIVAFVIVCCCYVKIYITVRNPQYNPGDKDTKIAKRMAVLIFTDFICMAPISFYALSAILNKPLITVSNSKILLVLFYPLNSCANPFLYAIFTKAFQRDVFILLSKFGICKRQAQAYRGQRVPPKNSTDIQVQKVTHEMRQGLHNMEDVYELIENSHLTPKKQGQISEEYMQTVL

Take `Cn1cnc([N+](=O)[O-])c1Sc1ncnc2nc[nH]c12`: the Potency result in assay [1], in [2], in [3], in assay [5], in assay [6] and in assay [8] was “inactive” in each case. Moreover, the Potency entry in [9], in [10], in assay [11], in assay [13], in assay [14] and in [16] was “inactive” throughout. Further, in assay [17], the Potency result was “inactive”. Further, the Potency in assay [4] is 4.83 µM (active) and 8.41 µM (active); in assay [12], 3.83 µM (active) and inactive. Also, the result in assay [7] and in [15] was inactive.

For the compound `Cc1cccc(C(=O)O)c1`, the Potency result in [1], in [2], in assay [3], in [4], in assay [5] and in [6] was “inactive” each time. In addition, the Potency result in assay [19], in assay [8], in [9], in [10], in [11] and in assay [12] was “inactive” each time. In addition, the Potency entry in assay [13] and in [14] was “inactive” in each case. For the same compound, the outcome in assay [18], in [7] and in assay [15] was inactive. Also, the Potency in assay [20] is 14.1 µM (active).

As to `Cc1ccc2c(n1)Oc1ccc(C(C)C(=O)OCC(=O)N(C)C)cc1C2` (centres undefined), the Potency result in assay [1], in assay [2], in [3], in assay [4], in assay [5] and in [6] was “inactive” throughout. The Potency entry in [19], in assay [8], in assay [9], in [10], in [11] and in assay [12] was “inactive” throughout. Also, the Potency entry in [13], in [14], in assay [16], in [17] and in assay [20] was “inactive” in each case. Further, the result in assay [18], in assay [7] and in [15] was inactive.

Turning to `Cc1cccc([N+](=O)[O-])c1C`, the Potency entry in [1], in assay [2], in assay [3], in assay [4], in assay [5] and in assay [6] was “inactive” throughout. The Potency entry in [8], in [9], in assay [10], in [11], in assay [13] and in assay [14] was “inactive” each time. Besides, the Potency entry in [16], in assay [17] and in [20] was “inactive” in each case. Further, the result in [18] and in [15] was inactive.

As to `CC(=O)CC/C=C(\C)CCC=C(C)C`, the Potency entry in assay [1], in [2], in [3], in assay [4], in assay [5] and in [19] was “inactive” in each case. The Potency entry in assay [8], in assay [9], in [10], in assay [11], in assay [13] and in assay [14] was “inactive” each time. The Potency entry in [16], in assay [17] and in assay [20] was “inactive” each time. Also, the call in [7] and in assay [15] was inactive.

Regarding `c1ccc2c(c1)Oc1ccccc1S2`, the Potency entry in assay [1], in assay [2], in assay [3], in assay [4], in [5] and in assay [19] was “inactive” in each case. For the same compound, the Potency result in [8], in assay [9], in assay [10], in assay [11], in [13] and in assay [14] was “inactive” throughout. The Potency entry in [16], in assay [17] and in assay [20] was “inactive” each time. For the same compound, the call in [7] and in assay [15] was inactive.

Consider `CCCCNS(=O)(=O)c1ccccc1`, for which the Potency result in assay [1], in [2], in assay [3], in assay [4], in [5] and in assay [19] was “inactive” throughout. Further, the Potency result in assay [8], in [9], in assay [10], in assay [11], in assay [12] and in assay [13] was “inactive” throughout. Besides, the Potency result in assay [14], in assay [16], in assay [17] and in [20] was “inactive” each time. For the same compound, the call in [7] and in assay [15] was inactive.
